WT yeast gro inh = growth inhibition of WT yeast, mitochondrial fusion screen | AID 1362 | mitochondrial fusion phenotypic screen, WT strain | 190,000 tested, 2.1% active | inhibition, % at 10 µM; in the data active = inhibition above about 58%; tested in S. cerevisiae
RAM inhibit = blocks the yeast RAM network; S. cerevisiae dse1pr::URA3 reporter, 5-FOA growth OD615, 2 d; analog-sensitive cbk1-as2 kinase mutant strain; inhibition, % at 50 µM; 190,000 tested, 1.8% active;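 active = inhibition above a set limit, 3 SD over mean compound inhibition, cut at about 8.4% in these data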;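 also: inhibition rescues growth on 5-FOA so higher OD means more RAM inhibition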
CHOP inhibitor = CHOP inhibition in unfolded protein response | 220,000 tested, 3.8% active | inhibition, % at 10 µM | CHO-K1 CHOP-promoter luciferase, tunicamycin-induced, 15-18 h;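 active = compounds that reduced the stress-induced luciferase reporter signal by more than about 70% of percent inhibition, limit read from the data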
Lmaj promast = reduces viability of Leishmania major promastigotes; 200,000 tested, 9% active; resazurin fluorescence viability; inhibition, % at 10 µM; AID 1063; in the data active = inhibition above about 50%;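 also: promastigotes grown with compound for 44 hours at 28 °C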
A number is an active result; n = inactive; x = not tested or not shown. Most compounds without a hit are left out; they make up all but 13% or so of the library.

SMILES	WT yeast gro inh	RAM inhibit	CHOP inhibitor	Lmaj promast
Cc1cc(OCCOCCN(C)CCO)cc(C)c1Cl	n	n	n	95
Cc1ccc([N+](=O)[O-])c(C(=O)N/N=C/c2cccnc2)c1	x	x	n	x
Fc1c(F)c(F)c(CSc2nc3ccccc3[nH]2)c(F)c1F	n	n	n	n
N#C/C(=C\c1ccccn1)c1nc2ccccc2s1	59	n	n	n
O=C(O)CCC(=O)Nc1ccc(C(=O)OCC(=O)c2ccc(Cl)cc2Cl)cc1	n	8.7	n	n
CSc1ccc(CN2CCN(CC=C(C)C)C(CCO)C2)cc1 (stereo not given)	n	n	n	65
COc1cccc(C2C(C#N)=C(N)N(c3ncn[nH]3)C3=C2C(=O)CCC3)c1 (stereo not given)	n	n	n	n
COc1cc(NC(=O)c2ccco2)c(OC)cc1NC(=O)Nc1ccccc1Cl	n	n	n	72
Cc1ccccc1CSc1nc(-c2ccccc2)cc(=O)[nH]1	n	n	87.2	n
CC(=O)NCCc1c[nH]c2ccc(OCC(O)CNC(C)(C)C)cc12 (stereo not given)	x	x	n	x
CCC(C)Sc1nc2c(cnn2-c2ccccc2)c(=O)[nH]1 (stereo not given)	n	n	78	n
Cc1ccc(SCC(=O)N(C)C2CCS(=O)(=O)C2)cc1 (stereo not given)	n	n	n	n
N#Cc1ccccc1CSc1nc2ccsc2c(=O)n1Cc1ccccn1	n	n	n	n
N#C/C(=C\c1ccc(-c2ccccc2)cc1)c1nc(-c2ccco2)cs1	n	8.4	n	n
C/C(N)=C(/C#N)C(=O)CSc1nnc(-c2ccccc2Br)o1	n	n	n	n
CCCCOC(=S)NC(=O)c1sc2ccccc2c1Cl	n	n	n	n
CC1=NN(c2ccccc2)C(=O)/C1=C\c1cn(-c2ccccc2)nc1C	n	n	n	n
O=C(COC(=O)c1ccc(NS(=O)(=O)c2ccc(F)c(F)c2)cc1)NCC1CCCO1 (stereo not given)	n	n	n	n
O=C(NNc1nc2c(F)cccc2s1)C1COc2ccccc2O1 (stereo not given)	n	n	n	n
CC(C)(C)c1ccc(OCC(=O)NCCN2CCCC2)cc1	x	n	n	80
COCc1[nH]nc2c1C(c1ccc(OC)cc1)C(C#N)=C(N)O2 (stereo not given)	n	n	n	n
C=C(C)C1CC=C(C)/C(=N/NC(=O)c2ccccc2[N+](=O)[O-])C1 (stereo not given)	n	n	n	63
CN(c1ccc([N+](=O)[O-])cc1C(N)=O)C1CCCCC1	n	n	n	n
O=c1oc2cc(O)ccc2cc1-c1nc2c(s1)CCc1ccccc1-2	98	n	83	n
Cc1ccc(NC(=O)NCC2CCN(Cc3cc(C)ccc3Cl)CC2)c(C)c1	n	n	n	n
SMILES	WT yeast gro inh	RAM inhibit	CHOP inhibitor	Lmaj promast
COc1ccc(/C=C(\C#N)C(=O)NCc2cccs2)cc1OC	n	n	n	n
C/C(=N/NC(=O)CC1N=C(Cc2ccccc2)NNC1=O)c1cccnc1 (stereo not given)	n	n	n	n
Cc1ccc(N(CC(=O)O)S(C)(=O)=O)cc1	n	n	n	n
Cc1noc(NS(=O)(=O)c2ccc(N/C=C\C(=O)c3ccc(F)cc3)cc2)c1C	n	8.6	n	n
COc1cc(CCC(=O)N2CCN(c3ncccn3)CC2)cc(OC)c1OC	n	n	n	n
COC(=O)Nc1nc2c(s1)CCCC2	n	n	n	n
COc1cc(C(=O)Oc2cccc(C)c2)cc(OC)c1OC	n	n	n	n
CCCCN(C)CCNC(=O)c1ccc(Cn2c(=S)[nH]c3ccc(Br)cc3c2=O)cc1	n	n	n	90
CCCCC(=O)NC(c1ccco1)c1c(O)ccc2ccccc12 (stereo not given)	n	n	n	67
CC(=O)N(Cc1cc2c(C)cc(C)cc2[nH]c1=O)C1CCCCC1	98.5	n	n	n
Cc1nc(C(=O)Nc2cccc(Cl)c2)nn1-c1cc(OC(C)C)c(Cl)cc1Cl	66.7	n	n	n
CCOc1ccc(-n2c(SCc3nc(-c4cccs4)no3)nnc2-c2ccncc2)cc1	n	n	n	62
COCCCNCCOCCOc1ccccc1-c1ccccc1	n	n	n	n
Cc1ccc(S(=O)(=O)Nc2ccc(-c3nc4cc(NS(=O)(=O)c5ccc(C)cc5)ccc4o3)cc2)cc1	n	n	n	98
O=C(c1cccnc1)N1CCN(CCCc2ccccc2)CC1	n	n	n	80
Cc1ccc(CNc2oc(COc3ccccc3Cl)nc2C#N)cc1	n	n	85	n
COc1ccc(C(=O)OCC(=O)Nc2cc(C)on2)c(OC)c1OC	n	n	n	n
Cc1cc(NC(=O)CCC(=O)N(Cc2ccco2)C(C(=O)NC2CCCCC2)c2cccs2)no1 (stereo not given)	n	n	n	n
COc1ccc(-n2c(=S)[nH]c3ccccc32)cc1	n	n	n	52.8
CCOC(=O)CNC(=O)Cc1ccc(OC)cc1	x	x	n	x
Cc1ccccc1NC(=S)c1nc2ccccc2[nH]1	n	n	n	90
O=S(=O)(N1CCCCC1)n1c(Cc2ccccc2)nc2ccccc21	n	n	n	54
CCC(C)n1ncn(-c2ccc(N3CCN(c4ccc(OC)cc4)CC3)cc2)c1=O (stereo not given)	n	n	n	n
Cc1ccc(C(=O)C(C)N(C(=O)c2ccc(Cl)cc2Cl)N2C(=O)CCCC2=O)cc1 (stereo not given)	n	n	n	n
CCc1ccc(-c2csc(NC(=O)C3CC(=O)N(c4ccc5c(c4)OCCO5)C3)n2)cc1 (stereo not given)	n	n	85	98
SMILES	WT yeast gro inh	RAM inhibit	CHOP inhibitor	Lmaj promast
CCOC(=O)C1=C(CSc2nc(-c3ccccc3)ccc2C#N)OC(N)=C(C#N)C1c1cccnc1 (stereo not given)	n	n	n	n
Cc1ccccc1-c1noc(-c2cccs2)n1	n	n	90	n
Cc1cc(NC(=O)/C(C#N)=C/c2ccc(-c3cccc(C(F)(F)F)c3)o2)n(-c2ccccc2)n1	n	n	85	n
COc1ccc(CCC(C)Nc2cccc(F)c2)cc1 (stereo not given)	n	n	88	n
CC(O)c1nc2ccc(C(=O)O)cc2[nH]1 (stereo not given)	x	x	n	x
CCCCN(CCCC)C(=S)NC(=O)c1ccccc1Cl	63.9	n	n	n
CC(C)P(=O)(c1cccc(C(=O)O)c1)C(C)C	n	n	n	n
COc1ccc(C(=O)CN2C(=O)C(C)(C)Oc3ccc(C(=O)N4CCCCCC4)cc32)cc1	n	n	n	n
Cn1cccc1/C=C1\Cc2ccccc2C1=O	n	n	n	n
C=CCN(CC=C)C(=S)NC(=O)Cc1cccc2ccccc12	65	n	n	n
CC(C)CCNC(=O)CO/N=C/c1ccccc1OC(F)F	n	n	n	n
N#Cc1ccc(-c2cccnc2)nc1SCc1ccc(Cl)cc1Cl	n	n	n	n
N#Cc1ccc(N/N=C/c2ccccc2)c([N+](=O)[O-])c1	n	n	n	n
COc1cc(C(=O)O/N=C(\N)c2ccncc2)cc(OC)c1OC	n	n	n	82
O=C1c2ccccc2C(=O)N1CCCc1nc2ccccc2c(=O)n1-c1cccnc1	n	n	n	n
